This passage reports Potency results from PubChem BioAssay (NCATS).

Results filed as inconclusive are left out. Active and inactive are the calls of the source. Calls come from the whole dose curve; as a rule, active = well fitted curve in the direction sought with a large enough effect; inconclusive = small, poorly fitted or top-dose-only effect, or another doubt; inactive = no such curve, though single readings can be large; an effect the other way counts as inactive or inconclusive.

The nature of test [1]: qHTS of pediatric cancer cell lines to identify multiple opportunities for drug repurposing: Primary screen for DAOY cells (AID 1347090). Note: nearly all actives have a fitted effect of over 55% in size. Note: potency is the fitted concentration of half-maximal effect. In short, it runs like this:
(§1)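 Eight- or eleven-point concentration series, 48 h treatment at 37 degrees C in growth media; readout CellTiter-Glo luminescence. Potency and efficacy were taken from the concentration-response curves.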

The nature of test [2]: qHTS of pediatric cancer cell lines to identify multiple opportunities for drug repurposing: Primary screen for BT-37 cells (AID 1347094). Note: potency is the fitted concentration of half-maximal effect. The gist of the method:
(§2)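 Luminescence from CellTiter-Glo served as readout of metabolically active cells after 48 h compound exposure. Titrations: MIPE 11-point, from 0.78 nM; NPC 8-point, from 0.59 nM (final). Concentration-response curves came straight from the primary screen.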

Test [3] can be described thus: qHTS of pediatric cancer cell lines to identify multiple opportunities for drug repurposing: Primary screen for U-2 OS cells (AID 1347096). Note: nearly all actives have a fitted effect of over 50% in size. Note: potency is the fitted concentration of half-maximal effect. The gist of the method:
(§3)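 Cells (500-1,000/well) in growth media were settled 5 h at 37 degrees C, then given compounds for 48 h. Viability was read as CellTiter-Glo luminescence. Primary runs used MIPE at 11 points (0.78 nM-46 µM) and NPC at 8 points (0.59 nM-46 µM); follow-ups used 11 points.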
On the technique in general: qHTS replaces the single test concentration by a dilution series.

Test [4] is described as follows: qHTS of pediatric cancer cell lines to identify multiple opportunities for drug repurposing: Primary screen for BT-12 cells (AID 1347101). Note: nearly all actives have a fitted effect of over 25% in size. Note: potency is the fitted concentration of half-maximal effect. In short, it runs like this:
(§4)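 Cells (500-1,000/well) rested 5 h, then received compounds for 48 h; metabolically active cells were measured by CellTiter-Glo luminescence. Final concentrations spanned up to 46 µM (MIPE, 11-point) or 0.59 nM-46 µM (NPC, 8-point) in primary screens, 11-point in follow-ups.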

Test [5] can be described thus: qHTS of pediatric cancer cell lines to identify multiple opportunities for drug repurposing: Primary screen for Rh18 cells (AID 1347102). Note: nearly all actives have a fitted effect of over 65% in size. Note: potency is the fitted concentration of half-maximal effect. In short, it runs like this: as §3
A short description of test [6]: qHTS of pediatric cancer cell lines to identify multiple opportunities for drug repurposing: Primary screen for OHS-50 cells (AID 1347103). Note: nearly all actives have a fitted effect of over 40% in size. Note: potency is the fitted concentration of half-maximal effect. In short, it runs like this: as §4
A short description of test [7]: qHTS of pediatric cancer cell lines to identify multiple opportunities for drug repurposing: Primary screen for RD cells (AID 1347104). Note: nearly all actives have a fitted effect of over 55% in size. Note: potency is the fitted concentration of half-maximal effect. In short, it runs like this:
as §2

Test [8] in a line: qHTS of pediatric cancer cell lines to identify multiple opportunities for drug repurposing: Primary screen for control Hh wild type fibroblast cells (AID 1347106).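 Note: series mostly up to about 46 µM; a drop in luminescence marks cytotoxicity and a rise apparent proliferation; nearly all actives have a fitted effect of over 55% in size.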 In short, it runs like this: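 Viability after 48 h compound treatment at 37C, 500-1,000 cells/well, read as ATP luminescence with CellTiter-Glo. Primary screens used 11-point (MIPE, 0.78 nM-46 µM) or 8-point (NPC, 0.59 nM-46 µM) final concentrations; follow-up screens used 11-point dilutions.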

Test [9] can be described thus: qHTS of pediatric cancer cell lines to identify multiple opportunities for drug repurposing: Primary screen for Rh30 cells (AID 1347107). Note: nearly all actives have a fitted effect of over 75% in size. Note: potency is the fitted concentration of half-maximal effect. In short, it runs like this: as §3
Test [10] can be described thus: qHTS of pediatric cancer cell lines to identify multiple opportunities for drug repurposing: Primary screen for Rh41 cells (AID 1347108). Note: nearly all actives have a fitted effect of over 70% in size. Note: potency is the fitted concentration of half-maximal effect. In short, it runs like this: as §2
The nature of test [11]: qHTS of pediatric cancer cell lines to identify multiple opportunities for drug repurposing: Primary screen for SK-N-MC cells (AID 1347093). Note: potency is the fitted concentration of half-maximal effect. The gist of the method: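 Metabolically active cells were quantified by ATP-dependent luminescence (CellTiter-Glo, 15 min at room temperature) following 48 h treatment. Cells had been plated at 500-1,000 per well and settled for 5 h beforehand.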

Test [12] can be described thus: qHTS of pediatric cancer cell lines to identify multiple opportunities for drug repurposing: Primary screen for NB-EBc1 cells (AID 1347095). Note: potency is the fitted concentration of half-maximal effect. In short, it runs like this:
as §2

A short description of test [13]: qHTS of pediatric cancer cell lines to identify multiple opportunities for drug repurposing: Primary screen for SK-N-SH cells (AID 1347098). Note: nearly all actives have a fitted effect of over 65% in size. Note: potency is the fitted concentration of half-maximal effect. In short, it runs like this:
as §4

A short description of test [14]: qHTS of pediatric cancer cell lines to identify multiple opportunities for drug repurposing: Primary screen for MG 63 (6-TG R) cells (AID 1347105). Note: nearly all actives have a fitted effect of over 50% in size. Note: potency is the fitted concentration of half-maximal effect. The gist of the method:
as §2

A short description of test [15]: qHTS of pediatric cancer cell lines to identify multiple opportunities for drug repurposing: Primary screen for SJ-GBM2 cells (AID 1347091). Note: potency is the fitted concentration of half-maximal effect. In short, it runs like this: as §1
Test [16] can be described thus: qHTS of pediatric cancer cell lines to identify multiple opportunities for drug repurposing: Primary screen for A673 cells (AID 1347092). Note: nearly all actives have a fitted effect of over 45% in size. Note: potency is the fitted concentration of half-maximal effect. The gist of the method:
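Cells are plated, rested 5 h, dosed by pintool, incubated 48 h, then lysed with CellTiter-Glo and read by luminescence. DMSO is the neutral control; bortezomib at 2.3 uM final is the positive control.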

Test [17] can be described thus: qHTS of pediatric cancer cell lines to identify multiple opportunities for drug repurposing: Primary screen for Saos-2 cells (AID 1347097). Note: nearly all actives have a fitted effect of over 40% in size. Note: potency is the fitted concentration of half-maximal effect. In short, it runs like this:
as §2

Test [18] in a line: qHTS of pediatric cancer cell lines to identify multiple opportunities for drug repurposing: Primary screen for NB1643 cells (AID 1347099). Note: nearly all actives have a fitted effect of over 50% in size. Note: potency is the fitted concentration of half-maximal effect. In short, it runs like this: as §2
Test [19] in a line: qHTS of pediatric cancer cell lines to identify multiple opportunities for drug repurposing: Primary screen for LAN-5 cells (AID 1347100). Note: potency is the fitted concentration of half-maximal effect. The gist of the method:
as §3

Test [20] is described as follows: qHTS of pediatric cancer cell lines to identify multiple opportunities for drug repurposing: Confirmatory screen for NB1643 cells (AID 1347109). Note: nearly all actives have a fitted effect of over 45% in size. Note: potency is the fitted concentration of half-maximal effect. The gist of the method: as §3

Turning to `CC1=C(C(=O)Nc2cc3cn[nH]c3cc2F)C(c2ccc(C(F)(F)F)cc2)CC(=O)N1` (stereo unspecified), the Potency result in test [1], in test [2], in [3], in [4], in test [5] and in test [6] was “inactive” throughout. The Potency result in [7], in [8], in [9] and in test [10] was “inactive” throughout.

On to `COc1ccc(-c2nc3ccc(C4=NNC(=O)CC4C)cc3[nH]2)cc1` (stereo unspecified), for which the Potency in [1] is 21.1 µM (active); in [11], 21.1 µM (active); in test [12], 11.9 µM (active); in test [13] it was 15.4 µM (active). In addition, the Potency result in test [3], in [14], in test [8] and in test [9] was “inactive” throughout.

For the molecule `CC(C)C[C@@H](C(=O)N[C@H](C(=O)OC1CCCC1)c1ccccc1)[C@H](O)C(=O)NO`, the Potency is 20.9 µM (active) in [15]; 14.8 µM (active) in test [16]; 18.7 µM (active) in test [11]; 24.3 µM (active) in [2]; 16.6 µM (active) in [17]; 18.7 µM (active) in [18]. The Potency in [19] is 16.6 µM (active); in test [6], 21.7 µM (active); in test [20] it was 20.8 µM (active). Besides, the Potency result in test [3] and in test [8] was “inactive” each time.

On to `CCNC(=O)CCCC=CC[C@@H]1[C@H](C=CC(O)CCc2ccccc2)[C@@H](O)C[C@@H]1O` (stereo partly specified), for which the Potency entry in test [15], in [16], in test [11], in [12], in test [3] and in [17] was “inactive” in each case. Also, the Potency entry in [5], in [6], in test [7], in [14], in test [8] and in test [9] was “inactive” each time.

With `CC(C)[C@H](O)C(=O)N[C@@H](C)C(=O)N[C@@H]1C(=O)N(C)CCc2ccccc21`, the Potency entry in [15], in [2], in [12], in [3], in [13] and in test [19] was “inactive” each time. Further, the Potency result in test [4], in [5], in [8] and in test [10] was “inactive” each time. Moreover, the Potency in test [16] was 23.5 µM (active); in test [11], 18.7 µM (active); in test [18], 20.9 µM (active).

For the molecule `Cc1cccc(-c2[nH]c(C(C)(C)C)nc2-c2ccc3c(c2)OCO3)n1`, the Potency in [15] is 4.69 µM (active); in test [16], 4.69 µM (active); in [11], 2.96 µM (active); in test [2], 6.11 µM (active); in test [17], 0.418 µM (active); in test [13], 30.4 µM (active). The Potency in [18] is 11.8 µM (active); in [19], 4.18 µM (active); in test [4], 7.69 µM (active); in [6], 2.73 µM (active); in test [7] it was 9.35 µM (active); in [10], 1.18 µM (active). The Potency result in test [5], in test [14] and in test [9] was “inactive” in each case.

On to `CCC(c1ccc(O)cc1)C(CC)c1ccc(O)cc1` (stereo unspecified), for which the results for the Potency in test [1], in [11] and in test [6] were 0.59 µM (active), 1.05 µM (active) and 27.3 µM (active), respectively. In addition, the Potency entry in [13], in test [19], in test [5], in test [8], in [9] and in [10] was “inactive” in each case.

In the case of `CCC[C@H](N[C@@H](C)C(=O)N1[C@@H]2CCCC[C@H]2C[C@H]1C(=O)O)C(=O)OCC`, the Potency entry in test [1], in [3], in [18], in test [19], in test [14] and in test [8] was “inactive” in each case. Further, the Potency entry in [9], in test [10] and in test [20] was “inactive” in each case. The Potency in test [11] was 3.32 µM (active).

`C[C@H](CCC(=O)O)[C@H]1CC[C@H]2[C@H]3[C@@H](CC[C@]12C)[C@@]1(C)CC[C@@H](O)C[C@H]1C[C@@H]3O`: the Potency entry in [1], in test [3], in [13], in test [18], in [4] and in test [5] was “inactive” throughout. Moreover, the Potency result in test [6], in [8] and in test [9] was “inactive” each time. For the same molecule, the results for the Potency in test [2] and in [12] were 27.3 µM (active) and 14.8 µM (active), respectively.

In the case of `Fc1ccc(C(c2ccc(F)cc2)N2CCN(CC=Cc3ccccc3)CC2)cc1`, the Potency result in test [1], in test [2], in test [3], in test [13], in test [19] and in test [5] was “inactive” each time. For the same molecule, the Potency entry in test [6], in test [7], in test [14], in [8] and in test [9] was “inactive” each time.

For `O=c1[nH]nc(OCCCc2ccc(Cl)cc2)c(NCc2cccnc2)c1Br`, the Potency is 23.5 µM (active) in test [15]; 9.35 µM (active) in [16]; 10.5 µM (active) in test [11]; 21.7 µM (active) in [2]; 23.5 µM (active) in test [3]; 23.5 µM (active) in test [18]. Besides, the Potency was 18.7 µM (active) in [19]; 27.3 µM (active) in test [4]; 23.5 µM (active) in [5]; 19.3 µM (active) in test [6]; 14.8 µM (active) in test [7]; 18.7 µM (active) in test [14]. Moreover, the Potency was 23.5 µM (active) in [9] and 18.7 µM (active) in [10]. In addition, the Potency entry in [13] was “inactive”.

Regarding `C[C@H]1O[C@@H](n2cc(F)c(=O)[nH]c2=O)[C@H](O)[C@H]1O`, the Potency entry in [1], in test [3], in test [17], in test [6] and in [8] was “inactive” in each case. For the same molecule, the Potency in test [12] is 4.69 µM (active); in [18], 18.7 µM (active); in [4], 27.3 µM (active).

Turning to `O=C(Nc1cccc2c(=O)cc(-c3nn[nH]n3)oc12)c1ccc(OCCCCc2ccccc2)cc1`, the Potency result in [1], in [3], in test [18], in [14], in test [8] and in [9] was “inactive” each time. In addition, the Potency result in [10] is “inactive”. In addition, the Potency in test [6] was 24.3 µM (active); in [7] it was 37.2 µM (active).

On to `c1cc(OCCN2CCCCC2)cc(-c2n[nH]c3ccc(-c4ncn[nH]4)cc23)c1`, for which the Potency entry in [15], in test [12], in test [3], in test [17], in test [5] and in test [7] was “inactive” each time. Also, the Potency entry in test [14], in [9] and in test [10] was “inactive” each time. Further, the Potency is 9.35 µM (active) in test [16]; 16.6 µM (active) in test [11]; 19.3 µM (active) in test [2]; 14.8 µM (active) in [19]; 6.85 µM (active) in test [6].
